# The full ranking holds about 2,900 compounds; the median of “NF-kB SEAP reporter activity, fold change vs agonist alone” is about 0.99, and the highest 2% start at about 2.6. The list comes from a sample in which the highest values are over-represented; it also holds similar structures and randomly drawn compounds.
# Tests used:
# RAW-Dual [1] = assay: NF-kB SEAP reporter activity, fold change vs agonist alone; higher = enhanced NF-kB activity; conditions: library stock concentration (final ~1000-fold dilution): 10 mM
# In short: (§1)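 Cytotoxic wells were those whose IncuCyte confluency was below 70% of agonist controls in both mask sets. The cells were RAW-Dual macrophages at 50,000 cells/well in DMEM on 384-well plates, dosed with 50 nL of library stock by pin tool, stimulated with a PRR agonist 1 h later, and kept at 37 °C, 5% CO2 for 20 hours. IRF and NF-κB reporter activity, as fold change over agonist-alone wells, came from supernatant read by QuantiLuc luminescence and QuantiBlue absorbance, respectively.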
# RAW-Dual [2] = assay: NF-kB SEAP reporter activity, fold change vs agonist alone; cytotoxicity flag (confluency mask): cytotoxic (confluency <70% of control); higher = enhanced NF-kB activity
# In short: as §1
# RAW-Dual [3] = assay: NF-kB SEAP reporter activity, fold change vs agonist alone; cytotoxicity flag (confluency mask): not cytotoxic; higher = enhanced NF-kB activity
# In short: as §1
# [4] = cytotoxicity flag (confluency mask): cytotoxic (confluency <70% of control), agonist: Imiquimod (TLR7) […]
# [5] = cytotoxicity flag (confluency mask): cytotoxic (confluency <70% of control), agonist: MPLA (TLR4) […]
# [6] = agonist: ODN 1826 (TLR9) 0.5 ug/mL
# [7] = agonist: Pam2CSK4 (TLR2/6) 0.1 ug/mL
# [8] = agonist: Pam3CSK4 (TLR2/1) 0.1 ug/mL
# [9] = cytotoxicity flag (confluency mask): not cytotoxic, agonist: Imiquimod (TLR7) […]
# [10] = cytotoxicity flag (confluency mask): not cytotoxic, agonist: MPLA (TLR4) […]
smiles,measurement,setting,value
CN1CCN(Cc2ccc(NC(=O)Nc3ccc(Oc4ccnc(N)n4)cc3)cc2C(F)(F)F)CC1,NF-kB SEAP reporter activity,RAW-Dual [1]; [4],0.146
same,NF-kB SEAP reporter activity,RAW-Dual [1]; [5],0.248
CN1CCN(Cc2ccc(NC(=O)Nc3ccc(Oc4ccnc(N)n4)cc3)cc2C(F)(F)F)CC1 (library stock concentration (final ~1000-fold dilution): 10 mM),NF-kB SEAP reporter activity,RAW-Dual [2]; agonist: LPS (TLR4) 0.1 ug/mL,0.293
same,NF-kB SEAP reporter activity,RAW-Dual [2]; [6],0.197
same,NF-kB SEAP reporter activity,RAW-Dual [2]; [7],0.0678
same,NF-kB SEAP reporter activity,RAW-Dual [2]; [8],0.129
OC1C=C2CCN3Cc4cc5c(cc4C(C1O)C23)OCO5 (stereo not drawn) (library stock concentration (final ~1000-fold dilution): 10 mM),NF-kB SEAP reporter activity,RAW-Dual [2]; agonist: LPS (TLR4) 0.1 ug/mL,1.54
same,NF-kB SEAP reporter activity,RAW-Dual [2]; [6],1.05
same,NF-kB SEAP reporter activity,RAW-Dual [2]; [7],0.33
same,NF-kB SEAP reporter activity,RAW-Dual [2]; [8],0.552
OC1C=C2CCN3Cc4cc5c(cc4C(C1O)C23)OCO5 (stereo not drawn),NF-kB SEAP reporter activity,RAW-Dual [1]; [4],2.07
same,NF-kB SEAP reporter activity,RAW-Dual [1]; [5],1.61
CNCCC(Oc1ccccc1C)c1ccccc1.Cl (stereo not drawn),NF-kB SEAP reporter activity,RAW-Dual [1]; [9],1.52
same,NF-kB SEAP reporter activity,RAW-Dual [1]; [10],1.15
CNCCC(Oc1ccccc1C)c1ccccc1.Cl (stereo not drawn) (library stock concentration (final ~1000-fold dilution): 10 mM),NF-kB SEAP reporter activity,RAW-Dual [3]; agonist: LPS (TLR4) 0.1 ug/mL,1.15
same,NF-kB SEAP reporter activity,RAW-Dual [3]; [6],0.76
same,NF-kB SEAP reporter activity,RAW-Dual [3]; [7],0.791
same,NF-kB SEAP reporter activity,RAW-Dual [3]; [8],1.01
NC(=O)C(=Cn1cnc(-c2cc(C(F)(F)F)cc(C(F)(F)F)c2)n1)c1cncnc1,NF-kB SEAP reporter activity,RAW-Dual [1]; [9],0.765
same,NF-kB SEAP reporter activity,RAW-Dual [1]; [10],0.772
NC(=O)C(=Cn1cnc(-c2cc(C(F)(F)F)cc(C(F)(F)F)c2)n1)c1cncnc1 (library stock concentration (final ~1000-fold dilution): 10 mM),NF-kB SEAP reporter activity,RAW-Dual [3]; agonist: LPS (TLR4) 0.1 ug/mL,0.331
same,NF-kB SEAP reporter activity,RAW-Dual [3]; [6],0.334
same,NF-kB SEAP reporter activity,RAW-Dual [3]; [7],0.13
same,NF-kB SEAP reporter activity,RAW-Dual [3]; [8],0.148
COc1cc2ncnc(Nc3ccc(Oc4ccccc4)cc3C)c2cc1OC.Cl (library stock concentration (final ~1000-fold dilution): 10 mM),NF-kB SEAP reporter activity,RAW-Dual [3]; agonist: LPS (TLR4) 0.1 ug/mL,1.05
same,NF-kB SEAP reporter activity,RAW-Dual [3]; [6],0.422
same,NF-kB SEAP reporter activity,RAW-Dual [3]; [7],0.297
same,NF-kB SEAP reporter activity,RAW-Dual [3]; [8],0.42
COc1cc2ncnc(Nc3ccc(Oc4ccccc4)cc3C)c2cc1OC.Cl,NF-kB SEAP reporter activity,RAW-Dual [1]; [9],1.37
same,NF-kB SEAP reporter activity,RAW-Dual [1]; [10],0.792
CN(C)CC1CCn2cc(c3ccccc32)C2=C(C(=O)NC2=O)c2cn(c3ccccc23)CCO1.Cl (stereo not drawn),NF-kB SEAP reporter activity,RAW-Dual [1]; [4],1.68
same,NF-kB SEAP reporter activity,RAW-Dual [1]; [5],2.13
CN(C)CC1CCn2cc(c3ccccc32)C2=C(C(=O)NC2=O)c2cn(c3ccccc23)CCO1.Cl (stereo not drawn) (library stock concentration (final ~1000-fold dilution): 10 mM),NF-kB SEAP reporter activity,RAW-Dual [2]; agonist: LPS (TLR4) 0.1 ug/mL,3.03
same,NF-kB SEAP reporter activity,RAW-Dual [2]; [6],0.276
same,NF-kB SEAP reporter activity,RAW-Dual [2]; [7],1.55
same,NF-kB SEAP reporter activity,RAW-Dual [2]; [8],1.77
CS(=O)(=O)Nc1ccc([N+](=O)[O-])cc1Oc1ccccc1 (library stock concentration (final ~1000-fold dilution): 10 mM),NF-kB SEAP reporter activity,RAW-Dual [3]; agonist: LPS (TLR4) 0.1 ug/mL,1.05
same,NF-kB SEAP reporter activity,RAW-Dual [3]; [6],0.993
same,NF-kB SEAP reporter activity,RAW-Dual [3]; [7],0.937
same,NF-kB SEAP reporter activity,RAW-Dual [3]; [8],0.873
O=C(Nc1ccc([N+](=O)[O-])cc1O)Nc1ccccc1Br,NF-kB SEAP reporter activity,RAW-Dual [1]; [4],1.47
same,NF-kB SEAP reporter activity,RAW-Dual [1]; [5],1.48
O=C(Nc1ccccc1)c1cc([N+](=O)[O-])ccc1Cl,NF-kB SEAP reporter activity,RAW-Dual [1]; [9],1.37
same,NF-kB SEAP reporter activity,RAW-Dual [1]; [10],0.89
CS(=O)(=O)Nc1ccc([N+](=O)[O-])cc1Oc1ccccc1,NF-kB SEAP reporter activity,RAW-Dual [1]; [9],0.516
same,NF-kB SEAP reporter activity,RAW-Dual [1]; [10],1.08
O=C(Nc1ccccc1)c1cc([N+](=O)[O-])ccc1Cl (library stock concentration (final ~1000-fold dilution): 10 mM),NF-kB SEAP reporter activity,RAW-Dual [3]; agonist: LPS (TLR4) 0.1 ug/mL,0.722
same,NF-kB SEAP reporter activity,RAW-Dual [3]; [6],0.873
same,NF-kB SEAP reporter activity,RAW-Dual [3]; [7],0.881
same,NF-kB SEAP reporter activity,RAW-Dual [3]; [8],0.836
O=C(Nc1ccc([N+](=O)[O-])cc1O)Nc1ccccc1Br (library stock concentration (final ~1000-fold dilution): 10 mM),NF-kB SEAP reporter activity,RAW-Dual [2]; agonist: LPS (TLR4) 0.1 ug/mL,2.98
same,NF-kB SEAP reporter activity,RAW-Dual [2]; [6],2.14
same,NF-kB SEAP reporter activity,RAW-Dual [2]; [7],0.989
same,NF-kB SEAP reporter activity,RAW-Dual [2]; [8],1.7
FC(F)F.N=C(N)NCCCC1NC(=O)C(CCCCN)NC(=O)C(Cc2ccc(O)cc2)NC(=O)C(CC(=O)O)NC(=O)CNC1=O.O=C(O)C(F)(F)F.O=CO (stereo not drawn),NF-kB SEAP reporter activity,RAW-Dual [1]; [9],0.972
same,NF-kB SEAP reporter activity,RAW-Dual [1]; [10],1.04
FC(F)F.N=C(N)NCCCC1NC(=O)C(CCCCN)NC(=O)C(Cc2ccc(O)cc2)NC(=O)C(CC(=O)O)NC(=O)CNC1=O.O=C(O)C(F)(F)F.O=CO (stereo not drawn) (library stock concentration (final ~1000-fold dilution): 10 mM),NF-kB SEAP reporter activity,RAW-Dual [3]; agonist: LPS (TLR4) 0.1 ug/mL,1.23
same,NF-kB SEAP reporter activity,RAW-Dual [3]; [6],0.997
same,NF-kB SEAP reporter activity,RAW-Dual [3]; [7],1.14
same,NF-kB SEAP reporter activity,RAW-Dual [3]; [8],0.899
c1cc(-c2cnn3cc(-c4ccc(N5CCNCC5)cc4)cnc23)c2cccnc2c1 (library stock concentration (final ~1000-fold dilution): 10 mM),NF-kB SEAP reporter activity,RAW-Dual [2]; agonist: LPS (TLR4) 0.1 ug/mL,0.202
same,NF-kB SEAP reporter activity,RAW-Dual [2]; [6],0.193
same,NF-kB SEAP reporter activity,RAW-Dual [2]; [7],0.0775
same,NF-kB SEAP reporter activity,RAW-Dual [2]; [8],0.149
c1cc(-c2cnn3cc(-c4ccc(N5CCNCC5)cc4)cnc23)c2cccnc2c1,NF-kB SEAP reporter activity,RAW-Dual [1]; [4],0.258
same,NF-kB SEAP reporter activity,RAW-Dual [1]; [5],0.269
COc1cc(-c2cc(-c3cccc(O)c3)cnc2N)cc(OC)c1OC (library stock concentration (final ~1000-fold dilution): 10 mM),NF-kB SEAP reporter activity,RAW-Dual [3]; agonist: LPS (TLR4) 0.1 ug/mL,1.87
same,NF-kB SEAP reporter activity,RAW-Dual [3]; [6],1.54
same,NF-kB SEAP reporter activity,RAW-Dual [3]; [7],1.09
same,NF-kB SEAP reporter activity,RAW-Dual [3]; [8],1.39
COc1cc(-c2cc(-c3cccc(O)c3)cnc2N)cc(OC)c1OC,NF-kB SEAP reporter activity,RAW-Dual [1]; [9],1.24
same,NF-kB SEAP reporter activity,RAW-Dual [1]; [10],1.77
COc1cc(-c2cc(-c3ccc(N4CCNCC4)cc3)cnc2C)cc(OC)c1OC,NF-kB SEAP reporter activity,RAW-Dual [1]; [9],1.28
same,NF-kB SEAP reporter activity,RAW-Dual [1]; [10],1.94
COc1cc(-c2cc(-c3ccc(N4CCNCC4)cc3)cnc2C)cc(OC)c1OC (library stock concentration (final ~1000-fold dilution): 10 mM),NF-kB SEAP reporter activity,RAW-Dual [3]; agonist: LPS (TLR4) 0.1 ug/mL,3.37
same,NF-kB SEAP reporter activity,RAW-Dual [3]; [6],0.202
same,NF-kB SEAP reporter activity,RAW-Dual [3]; [7],1.29
same,NF-kB SEAP reporter activity,RAW-Dual [3]; [8],1.57
